Source: PubChem BioAssay AID504607 (Sanford-Burnham Center for Chemical Genomics, 2011)
About 4,800 (77%) of roughly 6,200 compounds were called active. So high a share suggests a set chosen from earlier hits. The list is a sample of the results. Values without a mark were called inactive.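 The calls were made as follows: active = mean inhibition at 8 µM reaching about 37%, which flags the compound as non-specific (limit read from the data); inactive = the rest.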

Experiment: luminescence decrease from intact luciferase reporter – cell-based, single concentration, SaOS-2, counter-screen for Mdm2/MdmX interaction inhibitor project, confirmation (AID 504607);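 also: p53-null SaOS-2 cells with luciferase driven by a doxycycline-inducible promoter; compound on cells about two nights before reading with doxycycline added after day one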
Details: SaOS-2 full-length luciferase counterscreen, at 8 µM, stronger effect = higher value

| Compound | inhibition |
| --- | --- |
| Oc1c(Cl)cc(Cl)c(Cl)c1Cc1c(O)c(Cl)cc(Cl)c1Cl | 26.8% |
| O=C1NC(Nc2nc3ccccc3s2)(C(F)(F)F)C(=O)N1C1CCCCC1 (stereo unspecified) | 73.6% (active) |
| CCOc1ccccc1NC(=O)Cn1nnc(C(=O)NCc2cccs2)c1N | 80.5% (active) |
| Cc1ccc(C2CC(=O)NC(SCC(=O)OCc3ccccc3)=C2C#N)o1 (stereo unspecified) | 55.9% (active) |
| O=C(/C=C/c1ccc(Cl)c([N+](=O)[O-])c1)c1cccnc1 | 67.5% (active) |
| O=C(CCCN1C(=O)/C(=C\c2ccccc2)SC1=S)Nc1ccccc1O | 30.3% |
| COc1cc(NC(=O)c2ccccc2NS(=O)(=O)c2ccc(Cl)s2)cc(OC)c1 | 40.5% (active) |
| COc1cc(NS(=O)(=O)c2ccc3ccccc3c2)c2ncccc2c1 | 22.5% |
| CCOc1ccc(-c2cc(C(=O)N/N=C/c3ccc(O)cc3)c3ccccc3n2)cc1 | 48.3% (active) |
| Cn1cc([N+](=O)[O-])c(C(=O)Nc2cnn(Cc3ccc(F)cc3)c2)n1 | 74.9% (active) |
| CC[C@]1(O)C[C@@H]2CN(CCc3c([nH]c4ccccc34)[C@@](C(=O)OC)(c3cc4c(cc3OC)N(C)[C@H]3[C@@](O)(C(=O)OC)[C@H](OC(C)=O)[C@]5(CC)C=CCN6CC[C@]43[C@@H]65)C2)C1 | 94.7% (active) |
| CC(=O)Nc1nc(C)c(-c2csc(Nc3ccc(S(N)(=O)=O)cc3)n2)s1 | 31.7% |
| COc1ccc2sc(-c3ccc(S(C)(=O)=O)cc3)c(C#Cc3cncn3C)c2c1 | 44.8% (active) |
| NC(N)=N/N=C/c1ccc(OCc2ccc(Cl)cc2Cl)cc1 | 50.2% (active) |
| O=c1oc2ccccc2cc1-c1cn(-c2ccccc2)c(=S)[nH]1 | 38.4% (active) |
| O=C(Nc1ccccc1Cl)/C(Cl)=C(\Cl)S(=O)c1ccccc1 (stereo unspecified) | 1.94% |
| Cc1cccc(-c2oc3ccc(-c4ccc5c(c4)OCO5)cc3c2C#Cc2cncn2C)c1 | 80.9% (active) |
| Cc1ccc(-c2nc3ccccc3[nH]2)cc1NC(=O)c1sc2ccccc2c1Cl | 18.5% |
| COc1ccc2c(c1OC)C(=O)OC2Nc1nc(-c2ccccc2)cs1 (stereo unspecified) | 51.2% (active) |
| O=C(CCl)Nc1cccc(CP(=O)(c2ccccc2)c2ccccc2)c1 | 27.6% |
| O=C(NCC#CCSc1nnc(-c2cccc3ccccc23)o1)c1cccs1 | 22.6% |
| Cn1c(=O)n(C)c2cc(C(=O)Nc3ccc4c(c3)OCO4)ccc21 | 56.6% (active) |
| CN(C)c1ccnc2sc3c(=O)n(Cc4ccccc4)cnc3c12 | 15.1% |
| COc1cccc2sc(NNC(=O)c3nc4ccccc4s3)nc12 | 68.2% (active) |
| COc1ccc(OC)c(C2C3=C(N=c4s/c(=C\c5cccc(O)c5)c(=O)n42)c2ccccc2CC3)c1 (stereo unspecified) | 41.8% (active) |
| Cc1ccc(CS(=O)(=O)c2ncc(Cl)c(C(=O)Nc3nnc(C)s3)n2)cc1 | 50.9% (active) |
